Test results taken from PubChem BioAssay (Tox21).
Results filed as inconclusive are left out. The source made the active and inactive calls. Unless noted, calls follow the shape of the dose curve; as a rule, active = well fitted curve in the direction sought with a large enough effect in the repeat runs; inconclusive = weak or mixed curves; inactive = no such curve, though single readings can be large; an effect the other way counts as inactive or inconclusive.

Tests used:
[1] = qHTS assay for small molecule agonists of the p53 signaling pathway (AID 651631; calls by dose curve; also: nearly all actives have a fitted effect of over 15% in size)
Summary of the method: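 Read-out is beta-lactamase FRET fluorescence measured 2 h after substrate addition at room temperature, in HCT-116 cells with a p53 response element-driven reporter exposed to compounds for 16 h at 37 °C.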

[2] = qHTS assay for small molecules that induce genotoxicity in human embryonic kidney cells expressing luciferase-tagged ATAD5 (AID 651632); also: nearly all actives have a fitted effect of over 15% in size
Summary of the method: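 Genotoxicity read-out via ATAD5-luciferase: HEK293T cells, 16 hr compound incubation at 37C, Amplite detection.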

[3] = qHTS assay for small molecule agonists of the p53 signaling pathway - cell viability (AID 651633; calls by dose curve;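 also: p53RE-bla HCT reporter cells with a stable beta-lactamase p53 reporter; nearly all actives have a fitted effect of over 30% in size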)
Summary of the method: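 Viability counter-read: CellTiter-Glo luminescence (30 min, room temperature) in the same p53RE-bla plates. These plates had been exposed to compounds for 16 h at 37 C.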

[4] = qHTS assay for small molecules that induce genotoxicity in human embryonic kidney cells expressing luciferase-tagged ATAD5 - cell viability (AID 651634; calls by dose curve; also: nearly all actives have a fitted effect of over 25% in size)
Summary of the method: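 Live-cell protease activity (CellTiter-Fluor, fluorescence) indicates viability. HEK293T cells with luciferase-tagged ATAD5; 15.5 hr compound treatment at 37C.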

[5] = qHTS assay for small molecule disruptors of the mitochondrial membrane potential - cell viability (AID 720634; calls by dose curve;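 also: human HepG2 liver cancer cells; nearly all actives have a fitted effect of over 20% in size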)
Summary of the method: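 Human hepatoma HepG2 cells were treated for 1 hr with test chemicals, then given m-MPI dye and CellTiter-Glo. Cell viability reflects luminescence proportional to cellular ATP.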

[6] = qHTS assay for small molecule disruptors of the mitochondrial membrane potential (AID 720635)
Summary of the method: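 Mitochondrial membrane potential tracked with Mito-MPS dye, red aggregates (ex 540/em 590 nm) against green monomers (ex 490/em 535 nm). Compound treatment 1 hr at 37C, dye 30 min in HepG2.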

[7] = qHTS assay to test for compound auto fluorescence at 590 nm (red) in HepG2 cells (AID 720674)
Summary of the method: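 1 hr compound incubation on HepG2 cells, 37 C, 5% CO2; plate read ex 540 nm / em 590 nm; intensities reported as Rose Bengal sodium equivalents.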

[8] = qHTS assay to test for compound auto fluorescence at 535 nm (green) in HepG2 cells (AID 720675)
[9] = qHTS assay to test for compound auto fluorescence at 460 nm (blue) in HEK293 cells (AID 720678)
Summary of the method: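 Triamterene serves as the blue fluorophore standard. Compound signal at 405/460 nm is read in HEK293 wells (2,000 cells, 10% dialyzed FBS) after overnight treatment at 37C.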

[10] = qHTS assay to test for compound auto fluorescence at 590 nm (red) in HEK293 cells (AID 720679)
Summary of the method: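 We plated HEK293 cells in 10% dialyzed FBS medium, let them adhere for 4-5 hr, then added 23 nL compound. Overnight at 37C and 5% CO2 preceded fluorescence measurement at 540/590nm.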

[11] = qHTS assay to test for compound auto fluorescence at 535 nm (green) in HEK293 cells (AID 720680)
[12] = qHTS assay to test for compound auto fluorescence at 460 nm (blue) in HEK293 cell free culture (AID 720681)
Summary of the method: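 Blue fluorescence (Ex 405/Em 460 nm, triamterene-equivalent) was read immediately after pin transfer of compound or DMSO into medium (DMEM, 10% FBS) without cells.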

[13] = qHTS assay to test for compound auto fluorescence at 535 nm (green) in HEK293 cell free culture (AID 720682)
Summary of the method: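 Fluorescein serves as the green reference fluorophore; each compound's intrinsic emission at 535 nm (excitation 485 nm) is reported as an equivalent amount of that dye, measured in serum-containing DMEM without cells.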

[14] = qHTS assay to test for compound auto fluorescence at 590 nm (red) in HEK293 cell free culture (AID 720683)
Summary of the method: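 Red-channel autofluorescence of compounds in culture medium (DMEM, 10% FBS), no cells, measured at 540/590 nm. Rose Bengal sodium is the reference fluorophore for equivalence.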

[15] = qHTS assay to test for compound auto fluorescence at 590 nm (red) in HepG2 cell free culture (AID 720684)
Summary of the method: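 Steps: dispense MEM/10% FBS medium, no cells; pin compound or DMSO vehicle; read red channel, Ex/Em 540/590 nm. Output given as Rose Bengal sodium equivalents.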

[16] = qHTS assay to test for compound auto fluorescence at 460 nm (blue) in HepG2 cell free culture (AID 720685)
Summary of the method: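 Compound (23 nL) or DMSO pinned into cell-free MEM with 10% FBS; blue fluorescence read at 405/460 nm excitation/emission, expressed as auto-fluorescence equivalency to triamterene.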

[17] = qHTS assay to test for compound auto fluorescence at 535 nm (green) in HepG2 cell free culture (AID 720686)
[18] = qHTS assay to test for compound auto fluorescence at 460 nm (blue) in HepG2 cells (AID 720687)
Summary of the method: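 Blue-channel autofluorescence (Ex/Em 405/460 nm, triamterene-equivalent) was measured after 1 hr compound exposure at 37 C, 5% CO2. Cells were HepG2, plated overnight at 37 C in MEM plus 10% FBS.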

[19] = target: Glucocorticoid receptor (Homo sapiens) (UniProt P04150); experiment: qHTS assay to identify small molecule agonists of the glucocorticoid receptor (GR) signaling pathway (AID 720691; active = well fitted activation curve with a large enough effect in the signal ratio in the repeat runs, not every such curve was filed as active; the % refers to the signal ratio); conditions: GR-bla HeLa, beta-lactamase reporter ratio, 18 h; activation: at 62.4 µM (top of the series)
Sequence of Glucocorticoid receptor (Homo sapiens) (P04150 whole entry, looked up): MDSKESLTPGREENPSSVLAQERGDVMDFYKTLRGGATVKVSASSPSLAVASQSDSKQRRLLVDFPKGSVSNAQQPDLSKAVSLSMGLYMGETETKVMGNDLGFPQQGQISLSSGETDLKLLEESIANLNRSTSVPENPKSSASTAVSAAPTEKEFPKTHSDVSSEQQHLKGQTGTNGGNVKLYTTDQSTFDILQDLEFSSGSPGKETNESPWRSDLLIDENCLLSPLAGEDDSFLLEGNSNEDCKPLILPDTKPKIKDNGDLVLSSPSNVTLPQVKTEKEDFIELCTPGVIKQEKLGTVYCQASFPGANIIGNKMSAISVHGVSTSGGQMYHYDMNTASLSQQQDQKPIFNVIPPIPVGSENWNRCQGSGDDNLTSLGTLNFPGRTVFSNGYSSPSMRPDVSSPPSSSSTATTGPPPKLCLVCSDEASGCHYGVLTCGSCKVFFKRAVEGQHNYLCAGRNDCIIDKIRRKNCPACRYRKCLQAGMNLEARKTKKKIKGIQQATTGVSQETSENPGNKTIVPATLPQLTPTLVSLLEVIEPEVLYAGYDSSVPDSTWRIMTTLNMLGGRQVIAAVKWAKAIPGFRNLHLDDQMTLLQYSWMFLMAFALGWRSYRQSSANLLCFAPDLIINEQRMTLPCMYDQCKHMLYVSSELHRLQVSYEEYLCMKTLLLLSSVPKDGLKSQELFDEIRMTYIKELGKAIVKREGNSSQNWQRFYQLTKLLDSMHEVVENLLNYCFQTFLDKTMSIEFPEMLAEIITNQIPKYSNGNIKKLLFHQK
Summary of the method: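 Beta-lactamase reporter activity, read as fluorescence intensity, was measured in GR-bla HeLa cells exposed to compounds for 18 h at 37 C and then loaded with LiveBLAzer B/G FRET substrate for 2 h at room temperature.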

[20] = target: Glucocorticoid receptor (Homo sapiens) (UniProt P04150); experiment: qHTS assay to identify small molecule antagonists of the glucocorticoid receptor (GR) signaling pathway (AID 720692; active = well fitted inhibition curve with a large enough effect in the signal ratio in the repeat runs, not every such curve was filed as active; the % refers to the signal ratio)
Summary of the method: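 Fluorescence from cleaved LiveBLAzer B/G FRET substrate reports GRE-driven beta-lactamase in HeLa cells; compounds are tested against 5 nM dexamethasone (final) over 18 h at 37 C, substrate incubation 2 h at room temperature.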

Measured: Potency

CCCCCCCCCC
not listed: [16] | [17] | [18] | [19] | [20]
inactive: all other assays above

CC(C)(N)CO
not listed: [10]
inactive: all other assays above

O=C(O)c1ccc(C(=O)O)cc1
inactive: all assays above

O=C=NCCCCCCN=C=O
not listed: [6] | [19] | [20]
inactive: all other assays above

CC(=O)Nc1cccc(O)c1
not listed: [6] | [16] | [17] | [19] | [20]
inactive: all other assays above

Cc1cnc(C(=O)NCCc2ccc(S(=O)(=O)NC(=O)NC3CCCCC3)cc2)cn1
not listed: [6] | [10] | [18]
inactive: all other assays above

O=c1[nH]c(=O)n([C@H]2C[C@H](O)[C@@H](CO)O2)cc1Br
not listed: [18] | [19] | [20]
inactive: all other assays above

Cc1ccc(N(C)C)cc1
not listed: [6] | [18]
inactive: all other assays above
